Key:
Format in all cases: functional
Plasmodium falciparum [1] = assay: GSK_TCMDC: Inhibition of Plasmodium falciparum 3D7 in whole red blood cells, using parasite LDH activity as an index of growth. Test compounds present at 2uM
Plasmodium falciparum [2] = assay: GSK_TCMDC: Inhibition of Plasmodium falciparum Dd2 in whole red blood cells, using parasite LDH activity as an index of growth. Test compounds present at 2uM
HepG2 = assay: GSK_TCMDC: Percent inhibition of human HepG2 cell line. Test compounds present at 10uM.

| SMILES | Inhibition (Plasmodium falciparum [1]) [%] | Inhibition (Plasmodium falciparum [2]) [%] | Inhibition (HepG2) [%] |
| --- | --- | --- | --- |
| COc1cc(NC(=O)c2cc([N+](=O)[O-])ccc2NC(=O)CNC2CCCC(C)C2C)cc(OC)c1 (stereo not given) | 97 | 80 | 21 |
| CCCCc1cc(NCC)nc(Nc2ccc(OC)cc2)n1 | 85 | 32 | 30 |
| COc1cccc(OCC2CCCN(CCCCNC(=O)c3ccc(NC(=O)c4ccc(Cl)cc4)cc3)C2)c1 (stereo not given) | 100 | 49 | 33 |
| N#Cc1cc(C(=O)c2cc(Cl)ccc2O)cn(-c2cc(Cl)cc(Cl)c2)c1=O | 93 | 32 | 34 |
| COc1ccc(-c2cncc3ccc(C(=O)NCc4ccncc4)nc23)cc1 | 100 | 98 | 25 |
| O=c1cc(NCCCNC(c2ccccc2)c2ccc(Cl)c(Cl)c2)[nH]c2ccccc12 (stereo not given) | 89 | 94 | 13 |
| O=C(Nc1cccc(C(F)(F)F)c1)c1cc([N+](=O)[O-])cc2cn[nH]c12 | 100 | 69 | 60 |
| CCn1c(-c2nonc2N)nc2cnc(Oc3cccc(NC(=O)c4ccc(OCCN5CCCCC5)cc4)c3)cc21 | 98 | 7 | 16 |
| CO/C(=C\C=C\c1cc2cc(Cl)c(Cl)cc2[nH]1)C(=O)NC1CC(C)N(C)C(C)C1 (stereo not given) | 97 | 57 | 64 |
| CN1CCN(CCCN(Cc2ccc(-c3ccc(CNCc4ccc5c(c4)OCO5)cc3)cc2)C(=O)CCC2CCCC2)CC1.O=C(O)C(F)(F)F | 99 | 85 | 55 |
| O=C(Nc1ccc(-c2ccccc2)cc1)Nc1cccc(Cn2ncc(N3CCNCC3)c(Cl)c2=O)c1.O=C(O)C(F)(F)F | 100 | 59 | 30 |
| CCN1CCN(CCCNc2ccnc3cc(Cl)ccc23)CC1.Cl | 100 | 77 | 7 |
| CC(=O)N(C)C1CCN(Cc2cccc(-c3ccc(-c4nc5cc(F)ccc5[nH]4)cc3)c2)C1.O=C(O)C(F)(F)F (stereo not given) | 92 | 19 | 24 |
| COCCNCc1cccc(-c2cccc(CNC3CCN(Cc4ccccc4)CC3)c2)c1.O=C(O)C(F)(F)F | 100 | 99 | 28 |
| COc1cc(Cc2cnc(N)nc2N)ccc1OCc1ccc(NC(C)=O)cc1 | 98 | 0 | 9 |
| Cl.NC1CCN(CCc2ccc(NS(=O)(=O)c3ccc(-c4ccccc4)cc3)cc2)CC1 | 100 | 19 | 17 |
| Cl.O=C(Nc1ccc2c(c1)CCN(C1CCC1)CC2)c1ccc(-n2ccnc2)cn1 | 92 | 0 | 8 |
| CN(C)c1ccc(/C=C2\S/C(=N\c3ccccc3)N(c3ccccc3)C2=O)cc1[N+](=O)[O-] | 96 | 82 | 9 |
| O=C(Cc1ccc(Nc2nccc(Nc3cccc4[nH]ncc34)n2)cc1)Nc1ccc(C(F)(F)F)cc1 | 100 | 69 | 12 |
| COc1cc(Cc2cnc(N)nc2N)ccc1OCc1ccc(F)c(F)c1 | 90 | 31 | 10 |
| CCN(CC)CCN(Cc1ccc(-c2ccc(C(F)(F)F)cc2)cc1)C(=O)Cn1c(SCc2ccc(F)cc2)cc(=O)c2ccccc21.O=C(O)C(O)C(O)C(=O)O | 100 | 70 | 50 |
| Br.CCc1cccc(OCCCON2C(=N)N=C(N)NC2(C)C)c1 | 95 | 94 | 63 |
| COc1ccc(O)cc1Cc1cnc2nc(N)nc(N)c2c1C | 92 | 97 | 67 |
| COc1ccc2nccc([C@@H](O)CN3CCC(NC(=O)C(c4cc5ccccc5s4)N4CCN(c5ccccc5OC)CC4)CC3)c2c1 (stereo not given in full) | 100 | 88 | 21 |
| O=C(Nc1cccc(-c2cccc(-c3nc4cc(C(F)(F)F)ccc4[nH]3)c2)c1)Nc1ccc(F)c(F)c1F | 99 | 100 | 71 |
| Cl.OC(c1cc(C(F)(F)F)nc2c(F)cccc12)C1CCCCN1 (stereo not given) | 98 | 74 | 0 |
| COC(=O)c1cccc(CNCc2cccc(-c3ccc(-c4nc5ccccc5[nH]4)cc3)c2)c1.O=C(O)C(F)(F)F | 99 | 51 | 0 |
| COc1ccc2c(=O)c(I)c(C)[nH]c2c1 | 96 | 96 | 27 |
| CN(C)CCCNCc1cn(S(=O)(=O)c2ccccc2Cl)c2ccccc12.Cl | 92 | 71 | 20 |
| CN(C)CCC(O)C=C(c1ccc(Cl)cc1)c1ccc(Cl)cc1 (stereo not given) | 93 | 85 | 33 |
